{"source": "PubChem BioAssay (Tox21)", "note": "Records with an inconclusive call do not appear. The source made the active and inactive calls. Calls come from the whole dose curve. % is set by controls: 0 for no effect and ±100 for the full control effect; potency is the fitted concentration of half-maximal effect."}
{"experiment": "p53 small molecule agonists, cell-based qHTS assay: qHTS cell viability counter screen (AID 1963581); note: nearly all actives have a fitted effect of over 45% in size", "settings": "p53RE-bla HCT-116 viability, ATP luminescence, 16 h; series mostly up to 66 µM; activity change, negative = cytotoxicity: at the top concentration", "description": "National Center for Advancing Translational Sciences [NCATS]\nDivision of Preclinical Innovation [DPI]\nU.S. Environmental Protection Agency [EPA]\nNational Institutes of Environmental Health Sciences [NIEHS]\nNational Toxicology Program [NTP]\nU.S. Food and Drug Administration [FDA]\np53, a tumor suppressor protein, is activated following cellular insult, including DNA damage and other cellular stresses. The activation of p53 regulates cell fate by inducing DNA repair, cell cycle arrest, apoptosis, or cellular senescence. The activation of p53, therefore, is a good indicator of DNA damage and other cellular stresses. The CellSensor p53RE-bla HCT-116 cell line (Invitrogen) contains a stably integrated beta-lactamase reporter gene under control of the p53 response elements. The activation of the reporter gene under culture conditions can be detected by fluorescence intensity. This cell line was used to screen the Tox21 compound library in a 1536-well plate format and to identify agonists that activate the p53 signaling pathway. The cytotoxicity of the Tox21 compound library against the p53 RE-bla HCT-116 cell line was tested in parallel by measuring the intra cellular ATP content in the same wells.\nTox21 Assay Protocol Summary:\nThe p53RE-bla cells were dispensed at 4,000 cells/5 ul/well in 1536-well black wall/clear bottom plates using a Multidrop dispenser. After the assay plates were incubated at a 37 C/5% CO2 incubator for 5 hours, 23 nL of compounds dissolved in DMSO, positive controls or DMSO only was transferred to the assay plate by a pin tool. The plates were incubated at 37 C for 16 hours. After 1 uL of LiveBLAzerTM B/G FRET substrate was added using a Flying Reagent Dispenser, the plates were incubated at room temperature for 2 hours, and fluorescence intensity was measured by an Envision plate reader. For cell viability readout that measures cytotoxicity, 4 ul/well of CellTiter-Glo reagent was added into the assay plates using a Flying Reagent Dispenser. After 30 min incubation at room temperature, the luminescence intensity in the plates was measured using a ViewLux plate reader."}
{"smiles": "CCCCCCCCSCc1cc(C)c(O)c(CSCCCCCCCC)c1", "activity change, negative = cytotoxicity": "1.77% (inactive)"}
{"smiles": "CC(C)C(=O)OCc1cccc(OC(=O)[C@@H]2N3C(=O)[C@@H](NC(=O)Cc4ccccc4)[C@H]3SC2(C)C)c1", "activity change, negative = cytotoxicity": "1.14% [at 30.3 µM] (inactive)"}
{"smiles": "CCCCCCC(CO)CCCC", "note": "(stereo not given)", "activity change, negative = cytotoxicity": "6.48% (inactive)"}
{"smiles": "NCCCC[C@H](N[C@@H](CCc1ccccc1)C(=O)O)C(=O)N1CCC[C@H]1C(=O)O", "activity change, negative = cytotoxicity": "-8.49% [at 30.3 µM] (inactive)"}
{"smiles": "O=NN(CCCl)C(=O)NCCCl", "activity change, negative = cytotoxicity": "-0.285% [at 30.3 µM] (inactive)"}
{"smiles": "Cc1ccc(=O)n(-c2ccccc2)c1", "activity change, negative = cytotoxicity": "-8.38% [at 30.3 µM] (inactive)"}
{"smiles": "CC[N+](C)(CC)CCOC(=O)C(O)(c1ccccc1)C1CCCCC1", "note": "(stereo not given)", "activity change, negative = cytotoxicity": "-5.54% [at 30.3 µM] (inactive)"}
{"smiles": "CCNc1nc(NC(C)(C)C)nc(OC)n1", "activity change, negative = cytotoxicity": "0.76% (inactive)"}
{"smiles": "CCCCCC(=O)OCCc1ccccc1", "activity change, negative = cytotoxicity": "-7.79% (inactive)"}
{"smiles": "Cc1ccc(C)c(N)c1", "activity change, negative = cytotoxicity": "0% (inactive)"}
{"smiles": "ClCCl", "activity change, negative = cytotoxicity": "-1.9% (inactive)"}
{"smiles": "CCCCCCCCCCCCCCCCCCOS(=O)(=O)O", "activity change, negative = cytotoxicity": "-3.92% (inactive)"}
{"smiles": "CCOC(=O)c1ccc(I)cc1", "activity change, negative = cytotoxicity": "-11.9% (inactive)"}
{"smiles": "CCCCCN=C(N)N/N=C/c1c[nH]c2ccc(OC)cc12", "Potency": "15.8 µM (active)"}
{"smiles": "C=C(C)C(=O)OCC1CCCO1", "note": "(stereo not given)", "activity change, negative = cytotoxicity": "1.38% (inactive)"}
{"smiles": "Cc1nc(-c2ccc(Cl)cc2)oc1COC(C)(C)C(=O)O", "activity change, negative = cytotoxicity": "-13.5% [at 30.3 µM] (inactive)"}
{"smiles": "FC1(F)C(F)(F)C(F)(F)C2(F)C(F)(C1(F)F)C(F)(F)C(F)(F)C1(F)C(F)(F)C(F)(F)C(F)(F)C(F)(F)C12F", "note": "(stereo not given)", "activity change, negative = cytotoxicity": "4.12% (inactive)"}
{"smiles": "CC(Oc1cc(Cl)ccc1Cl)C(=O)O", "note": "(stereo not given)", "activity change, negative = cytotoxicity": "4.6% (inactive)"}
{"smiles": "NC(=O)c1ccncc1", "activity change, negative = cytotoxicity": "14.4% (inactive)"}
{"smiles": "CN(C)CCc1c[nH]c2ccc(C[C@H]3COC(=O)N3)cc12", "activity change, negative = cytotoxicity": "0.202% [at 30.3 µM] (inactive)"}
{"smiles": "[O]=[Bi]", "activity change, negative = cytotoxicity": "5.64% [at 5.99 µM] (inactive)"}
{"smiles": "CC(C)NCCCC1(C(N)=O)c2ccccc2-c2ccccc21", "activity change, negative = cytotoxicity": "-2.52% [at 30.3 µM] (inactive)"}
{"smiles": "O=C(NCCO[N+](=O)[O-])c1cccnc1", "activity change, negative = cytotoxicity": "-1.45% [at 30.3 µM] (inactive)"}
{"smiles": "C[N+]1(C)CCC(=C(c2ccccc2)c2ccccc2)CC1", "activity change, negative = cytotoxicity": "-3.87% [at 30.3 µM] (inactive)"}
{"smiles": "Cn1c(=O)cc(Oc2ccc(F)cc2F)c2cnc(NCC(C)(C)O)nc21", "activity change, negative = cytotoxicity": "-9% (inactive)"}
{"smiles": "O=C(O)Cc1c(Cl)ccc(Cl)c1Cl", "activity change, negative = cytotoxicity": "0.496% (inactive)"}
{"smiles": "CCc1cccc(C)c1", "activity change, negative = cytotoxicity": "-10.1% (inactive)"}
{"smiles": "CN(C)[C@@H]1C(=O)C(C(=O)NCN2CCCC2)=C(O)[C@@]2(O)C(=O)C3=C(O)c4c(O)cccc4[C@@](C)(O)C3C[C@@H]12", "note": "(stereo not given in full)", "activity change, negative = cytotoxicity": "1.7% [at 30.3 µM] (inactive)"}
{"smiles": "CN(C)CCC=C1c2ccccc2C=Cc2ccccc21", "activity change, negative = cytotoxicity": "-11% [at 30.3 µM] (inactive)"}
{"smiles": "CO[C@@H]1COCC[C@@H]1N[C@@H]1CC[C@@](C(=O)N2CCc3ncc(C(F)(F)F)cc3C2)(C(C)C)C1", "activity change, negative = cytotoxicity": "13.1% (inactive)"}
{"smiles": "O=C(CCBr)N1CCN(C(=O)CCBr)CC1", "activity change, negative = cytotoxicity": "-9.62% [at 30.3 µM] (inactive)"}
{"smiles": "CC1=C(/C=C/C(C)=C\\C=C\\C(C)=C\\C(=O)O)C(C)(C)CCC1", "activity change, negative = cytotoxicity": "19.8% (inactive)"}
{"smiles": "OC[C@@H](O)C(O)[C@@H](O)CO", "note": "(stereo not given in full)", "activity change, negative = cytotoxicity": "-8.47% (inactive)"}
{"smiles": "CC(=O)Nc1cccc(C)c1", "activity change, negative = cytotoxicity": "3.81% (inactive)"}
{"smiles": "O=C(O)CCCc1ccccc1", "activity change, negative = cytotoxicity": "-14.5% [at 30.3 µM] (inactive)"}
{"smiles": "CCCC(c1cc(C(C)(C)C)c(O)cc1C)c1cc(C(C)(C)C)c(O)cc1C", "Potency": "5.83 µM (active)"}
{"smiles": "CCC1C(=O)OCC1Cc1cncn1C", "note": "(stereo not given)", "activity change, negative = cytotoxicity": "-7.84% [at 30.3 µM] (inactive)"}
{"smiles": "CC(=O)NO", "activity change, negative = cytotoxicity": "-0.0228% [at 30.3 µM] (inactive)"}
{"smiles": "CCCCCCCCc1ccc(S(=O)(=O)O)cc1", "activity change, negative = cytotoxicity": "-12.1% (inactive)"}
{"smiles": "C=CCOc1c(Br)cc(C(C)(C)c2cc(Br)c(OCC=C)c(Br)c2)cc1Br", "activity change, negative = cytotoxicity": "-8.62% [at 30.3 µM] (inactive)"}
